Measurements as given in PubChem BioAssay (NCATS).
Results filed as inconclusive are left out. Values without a mark were called inactive. Active and inactive are the calls of the source. Calls follow the shape of the dose curve; as a rule, active = well fitted cell-killing curve with a large enough effect; inconclusive = small, poorly fitted or top-dose-only effect; inactive = no such curve, though single readings can be large or run the other way.

Experiment: qHTS of pediatric cancer cell lines to identify multiple opportunities for drug repurposing: Primary screen for SK-N-MC cells (AID 1347093)
Conditions: SK-N-MC viability, CellTiter-Glo luminescence, 48 h; series mostly up to 46 µM; activity change, negative = cytotoxic: at the top concentration
From the text: Drug repurposing or repositioning has been offered as a strategy for drug development in oncology programs. This approach has special potential for childhood cancers and other rare or orphan diseases, where the expected return on new drug development has been a disincentive to pharmaceuticals.
In this project we exploit the poly-pharmacology of drugs to discover new indications via phenotypic screening of a panel of 19 well-characterized cell lines derived from solid tumors seen in children and adolescents. The goal is to identify approved drugs with previously unrecognized anticancer properties that has the potential to reveal new mechanisms and biological processes involved in carcinogenesis or drug resistance. We employed a titration-based paradigm (quantitative high-throughput screening or qHTS), where all compounds were tested at multiple concentrations for their effect on cell viability. Concentration-response curves (CRCs) were derived directly from the primary screen, and both potency and efficacy values were used to identify compounds with robust bioactivity profiles. We screened the NIH Chemical Genomics Center (NCGC) Pharmaceutical Collection (NPC) and Mechanism Interrogation Plate (MIPE) small molecule collections of approved and investigational compounds against these cell lines; and measured metabolically active cells after 48 hours of compound treatment as a proxy for cell viability.
Assay Submitter: Nathalia J. Martinez, National Center for Advancing Translational Sciences, National Institutes of Health, Rockville, MD, USA; email: natalia.martinez@nih.gov
[1] Shen, M et al. Quantitative high-throughput phenotypic screening of pediatric cancer cell lines identifies multiple opportunities for drug repurposing. Oncotarget 2017 Dec 19;9(4):4758-4772. PMID 29435139.
The cells were obtained from University of North Carolina (UNC), Pediatric Preclinical Testing Program (PPT), and Coriell Institute (CI).
qHTS cell viability assay:
Cells were assayed in growth media at a density of 500-1,000 cells/well. Five microliters of cells were dispensed into 1,536-well, white, solid-bottom, TC-treated plates (Greiner Bio One) using a multidrop dispenser and incubated at 37 degrees C, 5% CO2, under a humidified atmosphere for 5 hours. Twenty-three nanoliters of compounds and controls (neutral control DMSO or positive control bortezomib at final concentration of 2.3 µM) were subsequently transferred by Kalypsys pintool. For primary screens, the MIPE collection was tested at 11-point dilutions (final concentrations range from 0.78 nM to 46 µM) and the NPC collection at 8-point dilutions (final concentrations range from 0.59nM to 46 µM). Compounds tested in follow-up screens were assayed at 11-point dilutions. Cells were incubated for 48 hours, followed by addition of 3 uL of CellTiter-Glo (Promega). After a 15 min incubation at room temperature, samples were analyzed for luminescence intensity using a ViewLux High-throughput CCD imager equipped with clear filters.
Potency is read from the fitted curve at half-maximal effect.

SMILES | activity change, negative = cytotoxic [%] | Potency
CO[C@]12C[C@@H](COC(=O)c3cncc(Br)c3)CN(C)[C@@H]1Cc1cn(C)c3cccc2c13 | 7.6 | –
CN(CCCN1c2ccccc2CCc2ccccc21)CC(=O)c1ccc(Cl)cc1 | -21 | –
CCN(CC)CCNc1ccc(CO)c2sc3ccccc3c(=O)c12 | – | 21.1 µM (active)
CC(C)Cc1ccc(CC(=O)O)cc1 | -9.55 | –
CCOc1ccccc1C(N)=O | -17 | –
N#CCC(=O)NN | -6.81 | –
FC1(F)C(F)(F)C(F)(F)C2(F)C(F)(F)C(F)(F)C(F)(F)C(F)(F)C2(F)C1(F)F (stereo not given) | 3.68 | –
CC(=O)O[C@H]1C[C@@H]2CC[C@@H]3[C@H](CC[C@@]4(C)[C@H]3C[C@H]([N+]3(C)CCCCC3)[C@@H]4OC(C)=O)[C@@]2(C)C[C@@H]1N1CCCCC1 | 6.38 | –
CC1(C)OC[C@@H]2O[C@@]3(C(=O)O)OC(C)(C)O[C@H]3[C@@H]2O1 | -2.63 | –
O=C(O)P(=O)(O)O | -0.122 | –
OC(C#CCN1CCCC1)(c1ccccc1)c1ccccc1 | -5.35 | –
C[N+]12CCC(CC1)C(OC(=O)C(O)(c1ccccc1)c1ccccc1)C2 (stereo not given) | -2.73 | –
CCCCCCCCOc1ccc(C(=O)c2ccccc2)c(O)c1 | 19.8 | –
NC(=S)N/N=C/c1cccnc1 | -5.65 | –
C=C[C@H]1CN2CC[C@H]1C[C@@H]2[C@@H](O)c1ccnc2ccc(OC)cc12 | 10.1 | –
O=C(NC1CCN(CCc2c[nH]c3ccccc23)CC1)c1ccccc1 | -7.13 | –
Cc1ccc2c(Br)cc(Br)c(O)c2n1 | – | 11.9 µM (active)
CCCCNc1ccc(C(=O)OCCOCCOCCOCCOCCOCCOCCOCCOCCOC)cc1 | -2.94 | –
CCCc1ncc(C[n+]2ccccc2C)c(N)n1 | -17.4 | –
CN1CCC(OC(c2ccccc2)c2ccccc2)CC1 | -0.0856 | –

SMILES | activity change, negative = cytotoxic [%] | Potency
CC(=O)NC(=O)c1ccccc1O | 24.4 | –
Cl/C(=C\n1cncn1)c1ccc(Cl)cc1Cl | 2.03 | –
CC(C)=CCOc1ccc(/C=C/C(=O)c2ccc(OCC=C(C)C)cc2OCC(=O)O)cc1 | – | 21.1 µM (active)
COc1ccc(CCN(C)CCCN2CCc3cc(OC)c(OC)cc3CC2=O)cc1OC | -3.65 | –
CC(C)(C)NC[C@H](O)COc1cccc2c1CCCC2=O | -6.57 | –
Cc1c(-c2ccccc2)oc2c(C(=O)OCCN3CCCCC3)cccc2c1=O | -16.9 | –
CC(=O)NO | -12.6 | –
Cc1cccc(C)c1NC(=O)CN1CCCC1 | -18.1 | –
CCN1CCCC(OC(=O)C(c2ccccc2)c2ccccc2)C1 (stereo not given) | -17.1 | –
O=C(O)C1(C(=O)O)CCC1.[NH2-].[NH2-].[Pt+2] | -34 | –
O=C1C(O)=C(O)C(=O)C(O)=C1O | -16.5 | –
N#C/C(=C1\SCC(c2ccccc2Cl)S1)n1ccnc1 (stereo not given) | -23 | –
CCOCCn1c(N2CCCN(C)CC2)nc2ccccc21 | -25 | –
OC[C@H]1O[C@@H](Oc2ccc(O)cc2)[C@H](O)[C@@H](O)[C@@H]1O | -22 | –
NCCNc1cccc2ccccc12 | -24.6 | –
CCCCCCCCCCCCSCCOCCO | 9.77 | –
Cc1cc(NS(=O)(=O)c2ccc(N)cc2)nc(C)n1 | 0.0555 | –
CCCN(CCC)S(=O)(=O)c1ccc(C(=O)O)cc1 | -2.5 | –
CCc1cc(Cl)c(OC)c(C(=O)NC[C@@H]2CCCN2CC)c1O | -28.5 | –
CC(C)CCCC(C)N (stereo not given) | -7.55 | –
